M1 ag parental = counter-screen for M1 agonists: effect in parental CHO-K1 cells | Fluo-8 calcium fluorescence; scaled to maximal ATP response, vehicle zero | activation, % at 3 µM | 360,000 tested, 0.48% active | AID 602248, 2012; in the data active = activation above about 15%;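 also: untransfected CHO-K1 host cells lacking M1 receptor as counterscreen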
CHRM1 PAM = human M1 muscarinic receptor positive allosteric modulators, primary screen, CHO-K1 cells, Fluo-8 calcium fluorescence, 1536-well; Muscarinic acetylcholine receptor M1 (Homo sapiens), P11229; 360,000 tested, 0.088% active; activation, % at 3 µM; CHO-K1 hM1, ACh EC20; 0% = ACh EC20, 100% = maximal ACh; AID 588819, 2011; in the data active = activation above about 19%, passing the limit was not always enough
Target sequence (P11229 whole entry, looked up): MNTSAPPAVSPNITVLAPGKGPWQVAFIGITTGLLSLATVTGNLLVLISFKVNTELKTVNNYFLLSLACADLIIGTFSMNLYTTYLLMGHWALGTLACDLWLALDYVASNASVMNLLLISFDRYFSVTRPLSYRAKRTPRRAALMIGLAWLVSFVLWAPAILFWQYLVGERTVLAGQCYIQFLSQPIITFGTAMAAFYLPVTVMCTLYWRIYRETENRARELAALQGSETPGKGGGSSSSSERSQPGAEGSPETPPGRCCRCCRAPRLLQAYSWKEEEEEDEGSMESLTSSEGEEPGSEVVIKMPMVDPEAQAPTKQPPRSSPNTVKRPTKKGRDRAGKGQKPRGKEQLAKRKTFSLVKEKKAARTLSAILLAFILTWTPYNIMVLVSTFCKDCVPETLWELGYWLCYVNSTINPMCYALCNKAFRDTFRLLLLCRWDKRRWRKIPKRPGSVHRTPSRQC
CHO-K1 Ca antag = counter-screen for M1 antagonists: effect in parental CHO-K1 cells | ATP-induced calcium, Fluo-8 fluorescence | inhibition, % at 3 µM | 360,000 tested, 0.6% active | AID 602250;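 active = inhibition above a per-plate cutoff, the plate's mean sample inhibition plus 3 SD, cut at about 24% in these data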;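 also: 0% = DMSO plus EC80 ATP and 100% = DMSO alone without ATP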
M1 ag = human M1 muscarinic receptor agonists, primary screen, Fluo-8 calcium fluorescence, CHO-K1 cells, HTS; Muscarinic acetylcholine receptor M1 (Homo sapiens), P11229; CHO-K1 hM1, agonist mode; 0% DMSO, 100% acetylcholine EC100; activation, % at 3 µM; 360,000 tested, 0.33% active;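 active = activation above the run's mean compound activation plus 3 SD, cut at about 16% in these data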;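 also: peak over basal fluorescence ratio within a 140 s kinetic read after compound addition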
M1 PAM parental = nonselective calcium activators in parental CHO-K1 cells, primary screen, counter-screen for M1 PAM project, cell-based, Fluo-8 calcium fluorescence, full deck, 1536-well; ATP EC20; 0% at ATP EC20, 100% at ATP max; activation, % at 3 µM; 360,000 tested, 0.02% active;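 active = activation above the run cutoff, the mean activation of all test compounds plus 3 SD, cut at about 40% in these data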;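 also: peak over basal fluorescence ratio in a 140 s read after ATP addition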
CHRM1 antagonist = human M1 muscarinic receptor antagonists, primary screen, CHO-K1 cells, Fluo-8 calcium fluorescence, 1536-well; CHO-K1 hM1, ACh EC80 antagonist; inhibition, % at 3 µM; Muscarinic acetylcholine receptor M1 (Homo sapiens), P11229; 360,000 tested, 1.3% active;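 active = percent inhibition above its own plate's cutoff, namely the mean of that plate's compound wells plus 3 SD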;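 also: peak over basal fluorescence ratio during 140 s after agonist addition; 0% = ACh EC80 plus DMSO and 100% = DMSO alone without agonist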
Numbers without * were called inactive; . = no result given. Hits are enriched below; roughly 2.4% of the tested compounds scored in any of these assays.

SMILES | M1 ag parental | CHRM1 PAM | CHO-K1 Ca antag | M1 ag | M1 PAM parental | CHRM1 antagonist
C[N+](C)(C)CCCCCCC(=O)/C=N/O | 0 | -11 | 21 | 36* | -8 | 5
O=C(C[N+]1(CC#Cc2ccccc2)CCCCC1)c1ccc(Cl)cc1 | 0 | -38 | -15 | -16 | 8 | 52*
CC(O)(C#CCN1CCOCC1)c1ccccc1 (stereo not given) | 0 | -5 | -3 | -1 | 1 | -10
O=C(c1cccc(C(=O)N2CCN(Cc3ccccc3)CC2)c1)N1CCN(Cc2ccccc2)CC1 | 1 | 4 | -4 | -2 | 7 | -12
O=C(NCc1ccccc1Cl)c1csc(COCCO)n1 | 2 | 13 | -9 | -3 | 10 | -17
COc1cc(OC)cc(C(=O)NCC(=O)OCc2cc(=O)oc3cc(OC)ccc23)c1 | 18* | 9 | 3 | -1 | 15 | -7
CN(C)/C=C/C1=CC(=O)CC(C)(C)C1 | -1 | 5 | 24* | -3 | -18 | 6
Cc1ccc2nc(-c3ccc(Cl)cc3)c(Cc3ccccn3)n2c1 | 2 | . | -10 | . | 5 | .
Cc1ccc(C)c(OCC(=O)Nc2cc(NC(=O)COc3cc(C)ccc3C)cc(C(=O)O)c2)c1 | 1 | 3 | -7 | -10 | -2 | -2
O=C(CCCN1CCC(c2ccccc2)C1)c1ccc2c(c1)OCCO2 (stereo not given) | 2 | -26 | -20 | -8 | 3 | 35*
Cc1ccc(C(=O)N2C(=S)C(c3ccc(F)cc3)=NC23CCN(C)CC3)cc1 | 1 | -27 | 8 | -8 | -6 | 56*
CC1=C(C)/C(=N\OS(=O)(=O)c2ccc(C)cc2)C=CC1=O | 7 | -10 | 34* | 2 | -10 | 31*
N#C/C(=C/c1ccc(N2CCOCC2)o1)C(=O)NC1CCCCC1 | 7 | 3 | -7 | 10 | 13 | 2
Cc1ccc(NS(=O)(=O)c2cccc(C(=O)N(C)Cc3cccs3)c2)cc1 | 3 | -1 | -5 | 2 | -21 | -2
C#Cc1cccc(NC(=O)c2ccc3c(c2)C(=O)N(Cc2cccnc2)C3=O)c1 | 15 | -11 | 6 | 2 | -9 | 34*
CCN1C(=C(C#N)C#N)C=Cc2cc(C)ccc21 | 1 | -9 | -2 | -9 | 9 | 9
COc1ccc(CNCc2ccco2)cc1OCc1ccccc1 | 2 | -17 | 10 | -8 | -11 | 24
Cc1ccc2c(c1)c1c(n2CC(O)CN2CCCCC2C)CCCC1 (stereo not given) | 1 | -24 | -5 | -7 | 16 | 42*
Cc1ccc(Cn2c(CN(C)Cc3ccccc3)nc3c2c(=O)n(C)c(=O)n3C)cc1 | 5 | 1 | -4 | 16* | 17 | 7
COc1ccc(Cl)cc1C(=O)NNC(=S)NC(=O)c1ccc(F)c(F)c1 | 2 | -7 | -6 | 37* | 6 | 2
O=C(c1cc(C2CC2)nn1-c1ccccc1)N1CCN(c2ccccc2O)CC1 | 2 | 0 | -6 | -2 | 7 | 5
CCn1nc(C)c([N+](=O)[O-])c1C(=O)NNC(=O)c1ccccc1Cl | 0 | -2 | 6 | -1 | -14 | 0
CCOC(=O)[C@H]1[C@H]2COc3ccc(Cl)cc3[C@@H]2N2C(=O)CNC(=O)[C@@]12C | 0 | 4 | 2 | 0 | -3 | -7
COc1ccc(/C(N)=N/OC(=O)Cc2ccc(OC)c(OC)c2)cc1 | 9 | -14 | -4 | 4 | -11 | 9
O=C(COc1ccc(C(=O)NCc2cccnc2)cc1)Nc1cccc(C(F)(F)F)c1 | 9 | -18 | 13 | -2 | -27 | 36*
SMILES | M1 ag parental | CHRM1 PAM | CHO-K1 Ca antag | M1 ag | M1 PAM parental | CHRM1 antagonist
CC[N+](C)(CC)CCOC(=O)C(O)(c1ccccc1)C1CCCCC1 (stereo not given) | 0 | -26 | 0 | -7 | 9 | 98*
COc1ccc2c(c1)c(=O)c(C(=O)c1ccccc1)cn2Cc1ccccc1 | 0 | 2 | 3 | -1 | -10 | -1
COc1ccccc1NS(=O)(=O)c1ccc(-c2cnc(C3CC3)o2)cc1 | 6 | 0 | -13 | -1 | 14 | 0
CC(C)n1cc(/C(N)=N/O)c(=O)n(Cc2ccccc2)c1=O | 1 | 10 | 0 | -6 | 31 | -13
O=C(NNC(=O)c1ccccc1F)c1ccc(-n2cncn2)c([N+](=O)[O-])c1 | 0 | -12 | 18 | 1 | -14 | 36*
Cc1ccccc1OC(C)C(=O)Nc1ccc(S(=O)(=O)N2CCCC2)cc1 (stereo not given) | 2 | -23 | -9 | -4 | 7 | 89*
COCCNC(=O)C1Cc2c(ccc3ccccc23)O1 (stereo not given) | 2 | 9 | -11 | -3 | 19 | -9
CC(C)c1ccc(-n2nnnc2SCc2nc(N)nc(N)n2)cc1 | 3 | 1 | -21 | 3 | 9 | -18
Cc1onc(-c2ccccc2)c1C(=O)NC(=S)NNC(=O)c1ccco1 | 18* | 3 | -4 | 17* | 8 | -7
Cc1cc2cc(CNC(=O)c3ccc(S(=O)(=O)N(C)C)cc3)ccc2n1C | 1 | -26 | 22 | -12 | -12 | 30*
CCN(C(=O)COC(=O)Cn1c(=O)oc2ccccc21)c1c(N)n(Cc2ccccc2)c(=O)[nH]c1=O | 0 | 2 | -9 | -3 | -1 | -2
COc1ccccc1C(CNC(=O)c1cccc(S(=O)(=O)N2c3ccccc3CC2C)c1)N(C)C (stereo not given) | 1 | -26 | -25 | -8 | 11 | 99*
CCC(O)c1c(-c2ccccc2)nn(C)c1Cl (stereo not given) | 0 | 7 | 3 | -6 | 5 | -9
CCSc1nnc(NC(=O)c2ccccc2C)s1 | 1 | -12 | -7 | -6 | 13 | 53*
CCCCc1nc2cc(C(=O)NCc3ccccn3)ccc2o1 | 0 | 0 | 4 | 0 | -21 | 8
COc1ccccc1S(=O)(=O)N(C)C[C@@H]1Oc2cc(C#CCC(C)C)ccc2S(=O)(=O)N([C@H](C)CO)C[C@@H]1C | 0 | 1 | 34* | -2 | -11 | -3
O=C(O)c1cccc(NC(=O)c2cccc(S(=O)(=O)N3CCc4ccccc43)c2)c1 | 0 | 1 | 1 | -1 | -13 | -1
CCCc1cc(=O)oc2c(CN3CCCC3)c(O)c(Cl)cc12 | 0 | 1 | 29* | -2 | -9 | -2
O=C(Nc1cccc(-n2cnnn2)c1)c1ccoc1COc1ccc(Cl)cc1 | 2 | -1 | -5 | -1 | 21 | 7
Cc1c(CCOC(=O)c2ccccc2)sc[n+]1Cc1ccccc1 | -1 | -22 | 26* | -9 | -15 | 98*
CCNC(=S)N/N=C/c1ccc(OCC(=O)Nc2ccc(OC)cc2)c(OC)c1 | 7 | -16 | 20 | -1 | -9 | 39*
